Values joined by “and” are separate entries in the source; they are usually repeats but may differ in a detail not shown here. Identical values can stand only once. Screen size: about 5,500 compounds; about 2,000 (36%) were called active. About 18% were inconclusive and are not listed. Rule as the data show it: active = normalized growth mostly below about 0.91 (no sharp cut-off); inconclusive = no clear call, values can overlap the other calls; inactive = mostly above about 0.92. The list shows a part of the results.
Test: chemical genetic growth profiling, strain panel (AID 1159580);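 also: tested at 20 µM; growth read once vehicle control cultures reached saturation at 30 °C; 1 = growth at the plate median or of vehicle wells; lower values mean less growth of the strain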
Details: S. cerevisiae deletion strains, growth OD

Measured: normalized growth

CC1=CC(=O)C(C(C)C)=CC1=O
active: locus YAL013W, strain DEP1, stronger effect = lower value 0.784 | locus YAL026C, strain drs2, stronger effect = lower value 0.711 | locus YAL030W, strain snc1, stronger effect = lower value 0.914 | locus YBR009C, strain hhf1, stronger effect = lower value 0.488 | locus YBR021W, strain FUR4, stronger effect = lower value 0.827 | locus YCL011C, strain gbp2, stronger effect = lower value 0.375 | locus YCR088W, strain abp1, stronger effect = lower value 0.777 | locus YDL192W, strain arf1, stronger effect = lower value 0.776 | locus YDR101C, strain arx1, stronger effect = lower value 0.87 | locus YDR137W, strain rgp1, stronger effect = lower value 0.665 | locus YDR159W, strain sac3, stronger effect = lower value 0.773 | locus YDR318W, strain mcm21, stronger effect = lower value 0.878 | locus YDR388W, stronger effect = lower value 0.925 | locus YDR392W, strain spt3, stronger effect = lower value 0.455 | locus YDR502C, strain sam2, stronger effect = lower value 0.857 | locus YEL003W, strain gim4, stronger effect = lower value 0.416 | locus YER155C, strain BEM2 (second series), stronger effect = lower value 0.425 | locus YER155C, strain BEM2, stronger effect = lower value 0.871 | locus YER167W, strain BCK2, stronger effect = lower value 0.897 | locus YGL086W, strain mad1, stronger effect = lower value 0.846 | locus YGL227W, strain vid30, stronger effect = lower value 0.217 | locus YGL248W, strain PDE1, stronger effect = lower value 0.849 | locus YGR078C, strain PAC10, stronger effect = lower value 0.547 | locus YGR135W, strain pre9, stronger effect = lower value 0.826 | locus YGR252W, strain gcn5, stronger effect = lower value 0.746 | locus YHR129C, strain ARP1, stronger effect = lower value 0.864 | locus YHR142W, strain chs7, stronger effect = lower value 0.775 | locus YHR200W, strain rpn10, stronger effect = lower value 0.911 | locus YIL066C, strain RNR3, stronger effect = lower value 0.828 | locus YIL125W, strain kgd1, stronger effect = lower value 0.926 | locus YIR030C, strain dcg1, stronger effect = lower value 0.9 | locus YJL129C, strain trk1, stronger effect = lower value 0.65 | locus YJL164C, strain tpk1, stronger effect = lower value 0.785 | locus YJL166W, strain qcr8, stronger effect = lower value 0.415 | locus YJR043C, strain POL32, stronger effect = lower value 0.79
inactive: locus YAL021C, strain ccr4, stronger effect = lower value 0.91 | locus YBL061C, strain skt5, stronger effect = lower value 0.992 | locus YBR023C, strain chs3, stronger effect = lower value 0.997 | locus YBR171W, strain sec66, stronger effect = lower value 0.996 | locus YBR229C, strain ROT2, stronger effect = lower value 0.984 | locus YBR231C, strain swc5, stronger effect = lower value 0.956 | locus YBR279W, strain paf1, stronger effect = lower value 0.98 | locus YCL016C, strain dcc1, stronger effect = lower value 0.984 | locus YCL029C, strain bik1, stronger effect = lower value 0.926 | locus YCL061C, strain MRC1, stronger effect = lower value 0.966 | locus YCL069W, strain vba3, stronger effect = lower value 0.993 | locus YDL005C, strain med2, stronger effect = lower value 0.974 | locus YDL035C, strain GPR1, stronger effect = lower value 0.859 | locus YDL040C, strain nat1, stronger effect = lower value 0.996 | locus YDL074C, strain BRE1, stronger effect = lower value 0.797 | locus YDL101C, strain DUN1, stronger effect = lower value 0.954 | locus YDL185W, strain tfp1, stronger effect = lower value 0.935 | locus YDR001C, strain nth1, stronger effect = lower value 1 | locus YDR069C, strain doa4, stronger effect = lower value 0.988 | locus YDR162C, strain NBP2, stronger effect = lower value 0.858 | locus YDR195W, strain ref2 1.03 | locus YDR297W, strain sur2, stronger effect = lower value 0.989 | locus YDR335W, strain msn5, stronger effect = lower value 0.998 | locus YEL037C, strain rad23, stronger effect = lower value 0.996 | locus YEL061C, strain CIN8 (second series), stronger effect = lower value 0.917 | locus YER015W, strain faa2, stronger effect = lower value 0.989 | locus YER016W, strain bim1, stronger effect = lower value 1.01 | locus YER110C, stronger effect = lower value 0.922 | locus YER111C, strain swi4, stronger effect = lower value 0.994 | locus YFR010W, strain ubp6, stronger effect = lower value 0.93 | locus YGL078C, strain dbp3, stronger effect = lower value 0.932 | locus YGL167C, strain pmr1, stronger effect = lower value 0.996 | locus YGL173C, strain kem1, stronger effect = lower value 0.947 | locus YGL240W, strain doc1, stronger effect = lower value 0.938 | locus YGL253W, strain hxk2, stronger effect = lower value 0.956 | locus YHR013C, strain ard1, stronger effect = lower value 0.995 | locus YHR027C, strain rpn1, stronger effect = lower value 0.996 | locus YHR079C, strain IRE1 (second series), stronger effect = lower value 0.935 | locus YHR079C, strain IRE1, stronger effect = lower value 0.941 | locus YHR094C, strain hxt1, stronger effect = lower value 0.949 | locus YIL073C, strain SPO22, stronger effect = lower value 0.765 | locus YJL092W, strain hpr5, stronger effect = lower value 0.989 | locus YJL095W, strain BCK1 (second series), stronger effect = lower value 0.928 | locus YJL115W, strain asf1, stronger effect = lower value 0.981 | locus YJL134W, strain LCB3, stronger effect = lower value 0.982 | locus YJL154C, strain vps35, stronger effect = lower value 0.989 | locus YJL168C, strain set2, stronger effect = lower value 0.942 | locus YJL187C, strain SWE1 (second series), stronger effect = lower value 0.931 | locus YJL187C, strain SWE1, stronger effect = lower value 0.974
0.468 (active) and 0.942 (inactive): locus YJL095W, strain BCK1, stronger effect = lower value
0.556 (active) and 0.951 (inactive): locus YHR030C, strain SLT2, stronger effect = lower value
